Test [1] in a line: Wnt pathway potentiators raising nuclear beta-catenin – imaging, WNT3A-conditioned medium, mouse C2C12, NPC library, primary screen (AID 1117326; in the data active = nuclear beta-catenin stimulation mostly above about 4.2%, no sharp cut-off; inactive = mostly below about 10%). To be noted: stronger effect = higher value.
Test [2] can be described thus: stimulators of insulin release from INS-1E, primary screen, cell-based, 5 mM glucose, NPC library (AID 1117329;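 active = compound raises insulin release from rat beta cells at 5 mM glucose, no numeric limit stated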). To be noted: rat INS-1E insulin secretion, at 10 µM, stronger effect = higher value.
A short description of test [3]: growth inhibition of GSK3B-pretreated HCT116 cells – cell-based, CellTiter-Glo, 0.2 to 20 µM (AID 1117336;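 active = compounds lowering colon cancer cell viability after pretreatment blocking the GSK3B kinase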). Particulars: HCT116 viability after GSK3B inhibitor, at 20 µM, stronger effect = higher value. (Cellular ATP, detected with luciferase, serves as a proxy for viable cell number.)
The nature of test [4]: inhibition of endothelial tube formation, primary screen, imaging, VEGF stimulated, CD31 staining, tube area, NPC library (AID 1117340;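 active = compound that reduces growth-factor-driven endothelial tube area in a mixed cell culture, no cutoff stated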). To be noted: VEGF-stimulated ADSC/ECFC co-culture, at 10 µM, stronger effect = higher value.
Test [5] is described as follows: GLP1 release stimulators, primary, NCI-H716, NPC library (AID 1117341;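 active = compound raises GLP1 secretion from the human gut endocrine cells, with no numeric limit stated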). To be noted: NCI-H716 cells, at 10 µM, stronger effect = higher value.
The nature of test [6]: HCT116 colon cancer cell growth inhibition, primary screen, CellTiter-Glo luminescence, NPC library (AID 1117342;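 active = compounds that lower survival of HCT116 colon cancer cells in the luminescence readout, no numeric limit stated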). To be noted: at 20 µM (top of the series).
Test [7] is described as follows: reduced SW480 viability measured with CellTiter-Glo, NPC library, primary (AID 1117343;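 active = compounds that lower viability of the colon cancer cells in the luminescence readout, with no numeric limit stated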). Particulars: CellTiter-Glo luminescence; at 20 µM (top of the series).
The nature of test [8]: NPC library primary testing for decreased DLD-1 cell viability via CellTiter-Glo (AID 1117346;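 active = compounds that lower survival of DLD-1 colon cancer cells in the luminescence readout, no cutoff given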). Particulars: DLD-1 viability, CellTiter-Glo luminescence; at 20 µM (top of the series).
For test [9], the target named is 6-phosphogluconate dehydrogenase, decarboxylating (Homo sapiens) (UniProt P52209). In words: inhibition of human phosphogluconate dehydrogenase – biochemical, recombinant enzyme, NADPH absorbance, primary screen (AID 1159550;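 active = at least 20% inhibition of 6-phosphogluconate dehydrogenase activity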). To be noted: recombinant 6PGD, NADPH absorbance 341 nm; at 10 µM; stronger effect = higher value.
Test [10] can be described thus: EMT-state selective cytotoxicity in co-culture – imaging, PC-3E GFP, TEM4-18 mCherry, primary screen (AID 1345086;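 active = compounds killing one labelled cell type while sparing the other, by normalised counts and ratio limits, not self-fluorescent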;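 as to all read-outs here: cells exposed to compound for 72 h before imaging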;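 as to red/green cell ratio (normalised): normalised mesenchymal count divided by normalised epithelial count so high means epithelial killing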). To be noted: PC-3E GFP / TEM4-18 mCherry co-culture, imaging cell counts, at 1 µM; for red/green cell ratio (normalised): actives lie on both sides, counts scaled to control wells, 1 = unselective.
Test [11] in a line: MELAS cybrid and Rieske KO viability enhancers – cell-based, MELAS cybrids, Rieske KO mouse fibroblasts, CellTiter-Glo, primary screen (AID 1508586;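 active = mean z-score across replicates of 1.96 or higher in either the MELAS or the Rieske mutant cell line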;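 also: z relative to plate mean and SD of compound and empty wells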). Particulars: low glucose.
For test [12], the target named is NAD(+) hydrolase SARM1 (Homo sapiens) (UniProt Q6SZW1). In words: blocking NAD cleavage by SARM1 SAM-TIR – cell lysate, NAD-Glo luminescence (AID 1508614;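 active = compound whose remaining NAD level is above about 45 nM, limit read from the data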;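 also: higher remaining NAD means stronger inhibition of SARM1 NADase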). To be noted: SAM-TIR HEK293T lysate NADase, at 1 µM, stronger effect = higher value.
The subject of another test is F380Y. In words: BK channel mutant inhibitors and activators – cell-based, U2OS BacMam, thallium flux, beta subunits, selectivity assay, profiling panel (AID 1259406).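 Also: initial slope of Thallos dye fluorescence rise after thallium is added; log ratio against the mean of 0.3% DMSO vehicle wells on the same plate.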 To be noted: U2OS BacMam BK variants, at 30 µM.
A further test concerns F380Y/beta1. The description is as above. To be noted: U2OS BacMam BK variants, at 30 µM.
A further test has as its system F380Y/beta2Delta. The description is as above. Particulars: U2OS BacMam BK variants, at 30 µM.
The subject of another test is F380Y/beta4. The description is as above. To be noted: U2OS BacMam BK variants, at 30 µM.
In test [13] the target is Calcium-activated potassium channel subunit alpha-1 (Homo sapiens) + Leucine-rich repeat-containing protein 26 (Homo sapiens) (UniProt Q12791+Q2I0M4). The description is as above. To be noted: U2OS BacMam BK variants, F380Y/Slo1WT/gamma1, at 30 µM.
The subject of another test is R275C. The description is as above. To be noted: U2OS BacMam BK variants, at 30 µM.
Test [14] in a line: viability loss with induced miR-34 in A549 – imaging, A549 dox-inducible miR-34, nuclei and caspase counts, primary screen (AID 1347080;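 active = compounds whose cell count with miR-34 switched on is under 0.7 times the count with it off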). Particulars: A549 miR-34 inducible, Hoechst nuclei count, 48 h.
Setting [15] is: measured here: epithelial PC-3E GFP cell survival.
The mark [16] stands for this setting: measured here: mesenchymal TEM4-18 mCherry cell survival.
Setting [17] is: MELAS cybrid survival, CellTiter-Glo 48 h, stronger effect = higher value.
Setting [18] is: Rieske KO mouse fibroblast survival, CellTiter-Glo 72 h.

“And” between values parts separate entries of the source, which are not always exact repeats. Equal entries are not always repeated. The source made the active and inactive calls.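 The calls were made as follows, unless noted: active = thallium flux through the channel raised or lowered by more than 3 SD from vehicle-only wells, actives on both sides; inactive = the rest.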

Consider three molecules from PubChem BioAssay.

Chain of 6-phosphogluconate dehydrogenase, decarboxylating (Homo sapiens) (P52209 whole entry, looked up): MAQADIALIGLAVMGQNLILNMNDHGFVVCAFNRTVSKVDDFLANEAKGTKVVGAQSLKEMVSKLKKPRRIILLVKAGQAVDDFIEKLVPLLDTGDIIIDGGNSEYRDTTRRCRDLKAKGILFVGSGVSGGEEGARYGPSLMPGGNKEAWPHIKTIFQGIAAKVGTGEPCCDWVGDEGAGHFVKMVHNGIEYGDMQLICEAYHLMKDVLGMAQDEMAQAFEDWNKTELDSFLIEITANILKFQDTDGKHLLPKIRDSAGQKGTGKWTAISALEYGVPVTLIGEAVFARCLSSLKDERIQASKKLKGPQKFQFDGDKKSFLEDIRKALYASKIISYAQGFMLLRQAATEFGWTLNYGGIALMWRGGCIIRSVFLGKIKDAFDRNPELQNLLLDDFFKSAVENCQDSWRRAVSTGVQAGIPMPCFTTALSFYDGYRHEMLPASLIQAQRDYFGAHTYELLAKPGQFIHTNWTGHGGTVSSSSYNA
Chain of NAD(+) hydrolase SARM1 (Homo sapiens) (Q6SZW1 whole entry, looked up): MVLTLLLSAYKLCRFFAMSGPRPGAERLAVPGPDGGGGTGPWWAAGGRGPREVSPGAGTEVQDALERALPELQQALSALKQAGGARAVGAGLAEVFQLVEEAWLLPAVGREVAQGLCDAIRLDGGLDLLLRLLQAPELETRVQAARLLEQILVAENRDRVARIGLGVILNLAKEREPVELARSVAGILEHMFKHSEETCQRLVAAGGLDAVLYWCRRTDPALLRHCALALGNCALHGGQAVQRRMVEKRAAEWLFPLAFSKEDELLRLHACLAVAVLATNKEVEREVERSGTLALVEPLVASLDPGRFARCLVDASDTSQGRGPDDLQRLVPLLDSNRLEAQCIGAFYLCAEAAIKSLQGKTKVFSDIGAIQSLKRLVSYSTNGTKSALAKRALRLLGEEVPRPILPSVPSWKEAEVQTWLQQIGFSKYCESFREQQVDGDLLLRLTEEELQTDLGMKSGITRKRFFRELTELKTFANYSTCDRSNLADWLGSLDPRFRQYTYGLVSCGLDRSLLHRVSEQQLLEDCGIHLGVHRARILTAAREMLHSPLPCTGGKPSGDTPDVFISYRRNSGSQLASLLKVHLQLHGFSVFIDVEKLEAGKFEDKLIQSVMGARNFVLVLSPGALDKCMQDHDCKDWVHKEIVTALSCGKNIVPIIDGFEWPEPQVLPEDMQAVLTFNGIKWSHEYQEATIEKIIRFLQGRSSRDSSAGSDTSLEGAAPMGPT
Chain of Calcium-activated potassium channel subunit alpha-1 (Homo sapiens) + Leucine-rich repeat-containing protein 26 (Homo sapiens) (Q2I0M4 whole entry, looked up, one chain of several): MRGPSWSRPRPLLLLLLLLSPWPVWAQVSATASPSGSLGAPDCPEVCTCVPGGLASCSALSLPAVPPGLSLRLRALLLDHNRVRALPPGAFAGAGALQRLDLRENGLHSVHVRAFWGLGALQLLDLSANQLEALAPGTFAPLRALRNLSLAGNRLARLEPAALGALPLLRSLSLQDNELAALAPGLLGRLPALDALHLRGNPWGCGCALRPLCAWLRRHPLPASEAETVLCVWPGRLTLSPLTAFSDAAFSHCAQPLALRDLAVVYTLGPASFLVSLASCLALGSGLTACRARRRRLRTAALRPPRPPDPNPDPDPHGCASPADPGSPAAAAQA

One may read the inhibition as how much of the control response was suppressed. On to `CCCc1nc2c(C)cc(-c3nc4ccccc4n3C)cc2n1Cc1ccc(-c2ccccc2C(=O)O)cc1`, for which the nuclear beta-catenin stimulation in [1] (at 10 µM) is 3.7% (inactive); in [1] (stimulation, at 2 µM) it was 1.8%. The insulin secretion stimulation in test [2] is -0.5% (inactive). Besides, in test [3], the viability decrease was -22.6% (inactive). For the same molecule, in [4], the tube area decrease was 8% (inactive). Further, the GLP1 secretion stimulation in test [5] was 1.1% (inactive). Besides, the inhibition of viability in test [6] was 42% (inactive). The values for the viability decrease (inhibition) in test [7] and in test [8] were 94.1% (active) and 36.3% (inactive), respectively. Further, in test [9], the inhibition is 2.16% (inactive). The red/green cell ratio (normalised) in test [10] is 0.63 (inactive). The normalised cell number in test [10] (setting [15]) was found to be 1.26; in test [10] (setting [16]), 0.8. For the same molecule, the z-score was -0.258 (inactive) and 0.956 (inactive) and -0.424 (inactive) in test [11] (setting [17]); 0.516 and 0.961 and -0.332 in [11] (setting [18]). Also, the remaining NAD in test [12] was 10 nM (inactive). The log fold change Tl+ flux in the test on F380Y was -0.0745 (inactive); in the test with F380Y/beta1 it was 0.00163 (inactive); in the test with F380Y/beta2Delta, 0.025 (inactive); in the test with F380Y/beta4, -0.000976 (inactive); in [13] it was 0.054 (inactive); in the test on R275C, -0.0814 (inactive).

Consider `Oc1c(Cl)cc(Cl)c2cccnc12`, for which the nuclear beta-catenin stimulation in test [1] (at 10 µM) is 25.3% (inactive); in test [1] (stimulation, at 2 µM), 10.8%. For the same molecule, the insulin secretion stimulation in [2] was -1.7% (inactive). In test [3], the viability decrease is 90.7% (active). Further, in test [4], the tube area decrease was 102% (active). Also, the GLP1 secretion stimulation in test [5] is 5.7% (inactive). In [6], the inhibition of viability was 91.3% (active). Moreover, the viability decrease (inhibition) in test [7] was 111% (active); in test [8], 90% (active). Further, in test [9], the inhibition is 13% (inactive). Besides, in test [10], the red/green cell ratio (normalised) is 0.97 (inactive). The normalised cell number in test [10] (setting [15]) was 1.04; in [10] (setting [16]), 1.01. For the same molecule, the fold change in [14] (stronger effect = lower value, cell number ratio, induced over uninduced) was 1.3 (inactive) and 0.99 (inactive) and 0.933 (inactive); in test [14] (measured here: relative caspase fold change +Dox/-Dox), 0.88 and 1.1 and 1.4. Also, the cell count was 4540 and 5720 and 5380 in [14] (measured here: total cells with miR-34 induction, stronger effect = lower value); 3500 and 5780 and 5770 in [14] (measured here: total cells without miR-34 induction). Further, the z-score is -0.426 (inactive) and -0.351 (inactive) in test [11] (setting [17]); 0.846 and 0.186 in test [11] (setting [18]). Besides, in [12], the remaining NAD was 10 nM (inactive). For the same molecule, the log fold change Tl+ flux is 0.177 (active) in the test with F380Y; 0.135 (active) with F380Y/beta1; 0.437 (active) with F380Y/beta2Delta; 0.326 (active) in the test on F380Y/beta4; 0.231 (active) in [13]; 0.0996 (active) in the test with R275C.

Consider `OC(Cn1cncn1)(Cn1cncn1)c1ccc(F)cc1F`, for which the nuclear beta-catenin stimulation in [1] (at 10 µM) is 1.7% (inactive); in test [1] (stimulation, at 2 µM) it was 1.1%. In addition, the insulin secretion stimulation in test [2] was 4.05% (inactive). The viability decrease in [3] is 19.2% (inactive). In addition, the tube area decrease in test [4] is -10% (inactive). Also, the GLP1 secretion stimulation in test [5] is 1% (inactive). In addition, the inhibition of viability in [6] is 1.7% (inactive). Also, the viability decrease (inhibition) in test [7] was 7.1% (inactive); in test [8], 2.4% (inactive). Also, the inhibition in test [9] is 9% (inactive). Moreover, in test [10], the red/green cell ratio (normalised) is 1.28 (inactive). The normalised cell number amounted to 1.22 in [10] (setting [15]) and 1.57 in test [10] (setting [16]). In addition, the z-score was -0.408 (inactive) and -0.874 (inactive) and -0.724 (inactive) in [11] (setting [17]); -0.288 and -0.48 and -0.41 in [11] (setting [18]). Also, the remaining NAD in [12] was 14 nM (inactive). Further, the log fold change Tl+ flux in the test with F380Y is 0.0166 (inactive); in the test with F380Y/beta1 it was -0.0268 (inactive); in the test on F380Y/beta2Delta it was -0.000209 (inactive); in the test with F380Y/beta4 it was 0.0309 (inactive); in test [13], -0.0185 (inactive); in the test with R275C, 0.0468 (inactive).
